Source: PubChem BioAssay
Compounds with a hit are over-represented: about 19% of the library has one in this group of screens.
HT1080 IDH1KD tx: kills HT-1080 cells with IDH1 knockdown | HT-1080 IDH1 knockdown viability, ATP luminescence, 48 h | Potency, µM (series often up to 46.1 µM), without a hit: at the top dose activity, negative = toxicity, actives largely listed as cytotoxic | hit rate 2% among 360,000 | AID 686971;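 also: potency is read from the fitted curve at half-maximal effect; 0% = DMSO wells and -100% = cell-free medium wells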
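Assay cells: HT-1080 with IDH1 knockdown, 750 per well, RPMI/5% FBS. Exposure: 48 h at 37 °C following 2 h pre-incubation. Read: CellTiter-Glo luminescence; fitted concentration-response, curve class assigned.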
IL1B secr inh: inflammasome signaling inhibition, IL-1 beta readout; THP-1 LPS/ATP IL-1B secretion, AlphaLISA, 16 h; hits give low values; activity change, % at 57.5 µM; hit rate 4.7% among 360,000; AID 743279; in the data active = activity change below about -50%; inconclusive = mostly about -30% to -49%
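Secreted IL-1B measured by AlphaLISA bead assay after 16 h compound exposure of THP-1 cells; compounds (final up to 57.5 uM) added 1 h before LPS (250 ng/mL) and ATP (1.25 mM) stimulation; lower signal means less secretion.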
ELG1 repair inh: inhibitors of ELG1-dependent DNA repair in HEK293T cells; HEK293T ELG1-luciferase reporter, luminescence, 16 h; DNA damage induced by 5-fluorouridine; Potency, µM (doses to about 46.1 µM), without a hit: top-dose activity change, negative = inhibition, usual class: inhibitors; hit rate 2.3% among 330,000; also: potency is read from the fitted curve at half-maximal effect; nearly all actives have a fitted effect of over 55% in size
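DMSO vehicle served as the neutral condition. Each well held 2,000 cells given 5-fluorouridine plus compound; after 16 hr at 37 °C/5% CO2, ONE-Glo was added and luciferase measured 30 min later.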
HT1080-NT tox: kills 2HG-producing HT-1080-NT fibrosarcoma cells; HT-1080-NT fibrosarcoma viability, CellTiter-Glo ATP luminescence, 48 h; Potency, µM (highest dose often 46.1 µM), for inactives: at the highest dose activity, negative = less viability, usual class: cytotoxic; hit rate 1.6% among 360,000; AID 686970;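 also: NT is the 2HG producing partner of a matched IDH1 knockdown line; potency is read from the fitted curve at half-maximal effect; 0% = DMSO-treated cells and -100% = media-only wells without cells; nearly all actives have a fitted effect of over 55% in size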
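Toxicity toward the 2HG-producing NT line was scored as %Activity, normalised to DMSO and no-cell wells, from CellTiter-Glo luminescence after 48 hours' treatment.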
DT40 TDP1 CPT: growth inhibition of DT40 Tdp1-/-;hTDP1 cells with camptothecin (screen for TDP1 inhibitors) | chicken DT40 Tdp1-/-;hTDP1 cells + 20 nM CPT, ATP luminescence, 48 h | Potency, µM (titrated, usually from 46.2 µM), for the others: top-dose activity change, negative = growth inhibition, usual class: inhibitors | hit rate 12% among 420,000; also: potency is read from the fitted curve at half-maximal effect; nearly all actives have a fitted effect of over 55% in size
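Chicken DT40 Tdp1-/- cells stably complemented with human TDP1 were seeded at 400 cells/well in medium containing 20 nM camptothecin, exposed to pin-transferred compounds, and grown at 37 °C for at least 48 hr. Viability was read as ATP luminescence.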
DT40 TDP1 no CPT: qHTS for Inhibitors of human tyrosyl-DNA phosphodiesterase 1 (TDP1): qHTS in cells in absence of CPT. DT40 Tdp1-/- hTDP1 cells, no CPT, ATP luminescence, 48 h. Potency, µM (highest dose often 46.2 µM), without a hit: at the top dose activity change, negative = growth inhibition, hits mostly inhibitors. hit rate 15% among 420,000; also: potency is read from the fitted curve at half-maximal effect; nearly all actives have a fitted effect of over 55% in size
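Chicken DT40 Tdp1-/- cells stably complemented with human TDP1 were seeded at 400 cells/well with DMSO in place of 20 nM camptothecin. After compound pinning, cells grew at least 48 hr at 37 °C; viability read by CellTiter-Glo luminescence.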
An asterisk follows results filed as active; ? = inconclusive; · = no result shown; ! = repeats disagree. Unless noted, calls follow the shape of the dose curve; as a rule, active = well fitted curve in the direction sought with a large enough effect; inconclusive = small, poorly fitted or top-dose-only effect, or another doubt; inactive = no such curve, though single readings can be large; an effect the other way counts as inactive or inconclusive. Unless noted, % is scaled to controls: 0 for no effect and ±100 for the full control effect.

SMILES	HT1080 IDH1KD tx	IL1B secr inh	ELG1 repair inh	HT1080-NT tox	DT40 TDP1 CPT	DT40 TDP1 no CPT
Cc1ccc2nc(N(CCCN(C)C)C(=O)c3cc(-c4cccs4)nc4ccccc34)sc2c1	?	?	-23%	?	16µM*	?
O=C(CCl)Nc1ncc(S(=O)(=O)c2ccc([N+](=O)[O-])cc2)s1	-19%	?	10%	?	29µM*	16µM*
CC(=O)CC1(O)C(=O)Nc2ccccc21 (stereo not drawn)	-10%	11	13%	8%	-4%	12%
CNC(=O)CSc1nc2cccnc2n1C1CCCCC1	4%	19	16%	7%	-15%	?
N#Cc1c(NC(=O)/C=C/c2ccco2)sc2c1CCCC2	?	2	?	0.58µM*	0.23µM*	0.41µM*
Cc1ccc(C2N(C)C(=O)c3ccccc3N2C)cc1 (stereo not drawn)	?	-3	-21%	?	-12%	21µM*
OC(c1cccc(Cl)c1)c1nc(-c2cccc3cccnc23)cs1 (stereo not drawn)	2%	-2	·	18%	?	-27%
CC(=O)N1c2ccccc2C(=O)C1N(C)c1ccc(C)cc1 (stereo not drawn)	-13%	-11	0%	-14%	2%	?
Cc1ccc(NC(=O)Nc2nc(-c3ccc(C)s3)cs2)cc1	-29%	-4	0%	-18%	?	12µM*
O=C(Nc1c(C(=O)N2CCN(c3ccccn3)CC2)oc2ccccc12)c1ccc([N+](=O)[O-])cc1	13%	-18	-7%	11%	23µM*	?
O=C(COc1ccc(S(=O)(=O)N2CCCCC2)cc1Cl)N1CCOCC1	0%	1	-17%	2%	0%	-19%
Cc1nc(N)sc1-c1csc(Nc2ncccn2)n1	21µM*	-81*	?	?	16µM*	18µM*
CCn1c(C)nc2cc(C(=O)N/N=C/c3ccc(O)c(O)c3O)ccc21	-13%	24	?	-13%	26µM*	?
Cc1cc(C)cc(NC(=O)C2CCN(c3cc(C)nc4c(-c5ccc(Cl)cc5)c(C)nn34)CC2)c1	·	·	·	·	4%	-6%
Cc1nnc(SCc2cc(=O)[nH]c(/N=C(\N)Nc3ccccc3Sc3ccccc3)n2)s1	0%	25	-3%	7%	-5%	-3%
CCOC(=O)C1=C(CC)Nc2ccccc2N=C1NC(=O)c1ccc(OC)c(S(=O)(=O)N2CCCCC2C)c1 (stereo not drawn)	-26%	?	23µM*	-2%	?	?
Cc1ccc(/C=C/C(=O)c2c(C)nc3ccccn23)cc1	-21%	-95*	?	?	16µM*	16µM*
CS(=O)(=O)Nc1cccc(NC(=O)c2cccc3c(-c4cccnc4)coc23)c1	-15%	-8	·	-11%	12µM*	16µM*
O=C(c1ccc(NS(=O)(=O)c2ccc(Cl)c(Cl)c2)cc1)N1CCOCC1	-3%	18	1%	0%	3%	-15%
Cc1c(Cl)cccc1NC(=O)C(C)n1nnc2sc3c(c2c1=O)CCCC3 (stereo not drawn)	·	·	·	·	?	-18%
O=C(Nc1ccc(S(=O)(=O)N2CCOCC2)cc1)c1cc(-c2ccccc2O)n[nH]1	-16%	?	0%	-3%	-19%	1%
CCc1ccc(NC(=O)COC(=O)/C=C/c2ccco2)cc1	-2%	34	?	3%	?	?
Cc1cc2c(n1-c1ccc(C(=O)NCc3ccccc3Cl)cc1)CCCC2	·	·	·	·	23µM*	18µM*
CN(CCn1ccnc1)Cc1cn(-c2ccccc2)nc1-c1ccc2c(c1)OCO2	15%	4	-6%	1%	-15%	-14%
CCOC(=O)C1CCCN(c2ncnc3c2cnn3-c2cccc(C)c2)C1 (stereo not drawn)	18%	6	?	9%	-12%	-10%
SMILES	HT1080 IDH1KD tx	IL1B secr inh	ELG1 repair inh	HT1080-NT tox	DT40 TDP1 CPT	DT40 TDP1 no CPT
COc1ccc(OCc2nnnn2-c2ccccc2)cc1	-1%	-10	16%	20%	-4%	-1%
COc1ccc(C(=O)Nc2cccc(NC(=O)c3ccc(OC)c(OC)c3)n2)cc1OC	-17%	-22	2.9µM*	-28%	8.2µM*	7.3µM*
COc1ccc(O)c(/C=N/n2c(-c3ccco3)csc2=Nc2cccnc2)c1	-7%	0	12%	-18%	-27%	?
COc1ncc2nc(C)c(=O)n(CCC#N)c2n1	·	·	·	·	14%	-12%
NC(=O)NC(=O)CSc1nc(C2CCCCC2)n(-c2ccccc2)n1	-4%	-2	3%	2%	-8%	?
Cn1c(=S)[nH]c2cc(C(=O)N3CCN(C(=O)c4ccccc4)CC3)ccc2c1=O	1%	·	·	12%	-6%	-23%
NSc1nc(N)c2nc(-c3ccccc3)c(-c3ccccc3)nc2n1	-5%	-51*	2%	-7%	?	26µM*
COC(=O)C[C@H]1C=C[C@@H](NC(=O)c2ccncc2)[C@@H](CO)O1	13%	10	·	9%	8%	5%
CCCOc1ccccc1C(=O)Nc1ccc(S(=O)(=O)N2CCN(C)CC2)cc1	-9%	-16	?	-19%	18µM*	16µM*
CCC1Nc2ncnc(N3CCN(c4ccccc4)CC3)c2N(Cc2ccc(Br)cc2)C1=O (stereo not drawn)	-3%	?	-3%	-1%	21µM*	?
COc1ccc(/C=C/c2nc(C#N)c(NC3CCCCC3)o2)cc1OC	·	·	·	·	21µM*	21µM*
S=c1[nH]nc(-c2ccncc2)n1/N=C/C(Cl)=C\c1ccccc1	?	-63*	?	?	13µM*	8.2µM*
O=C(CSc1nc2cc([N+](=O)[O-])ccc2n1-c1ccccc1)NCc1ccc2c(c1)OCO2	-3%	7	12%	-3%	15µM*	23µM*
O=C1N[C@@H](Cc2ccccc2)C(=O)N2[C@H]1C[C@]1(Br)c3ccccc3N(S(=O)(=O)c3ccc(F)cc3)[C@H]21	2%	-2	·	-1%	18µM*	?
O=C(/C=C/c1ccccc1)NC(=S)Nc1ccc(N2CCOCC2)cc1	?	-22	1%	7.9µM*	?	-30%
COc1cccc(NC(=O)CCNS(=O)(=O)c2ccc3c(c2)CC(C)N3C(=O)C2CC2)c1 (stereo not drawn)	-2%	33	-13%	-1%	?	-24%
Cc1cc(C)cc(-n2cccc2/C=C2/C(=N)N3C(=NC2=O)SN=C3S(C)(=O)=O)c1	-17%	28	-16%	18µM*	0%	-5%
